Test results reported in PubChem BioAssay AID1508622 (National Center for Advancing Translational Sciences (NCATS), 2021).
Active and inactive are the calls of the source. Entries that show only a call come without a potency. Calls follow the shape of the dose curve; as a rule, active = well fitted activation curve with a large enough effect; inconclusive = small, poorly fitted or top-dose-only effect; inactive = no such curve, though single readings can be large or run the other way.

Assay: Confirmatory qHTS for Identification of Small Molecule Activators of Huntingtin-Antisense Promoter Activity
Details: HEK293 HTT-AS promoter firefly luciferase reporter, 24 h; series mostly up to 57.5 µM
How it was run: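 HEK293 luciferase reporter cells, 2,500/well, cultured 24 h, then exposed to compounds at up to 57.5 uM final for 24 h at 37C. Firefly luciferase luminescence read; normalized to vehicle (0%) and zero RLU (-100%).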
Potency is read from the fitted curve at half-maximal effect.

Row | Structure (SMILES) | Potency
1 | O=C(c1ccc2c(c1)CCN2S(=O)(=O)c1ccc(Cl)cc1)N1CCN(c2ccccc2F)CC1 | inactive
2 | Cc1ccccc1C(=O)Nc1nc(-c2ccc(Br)cc2)ns1 | inactive
3 | COc1ccc(-c2nc(CSCC(=O)N3CCN(c4cc(Cl)ccc4C)CC3)c(C)o2)cc1 | inactive
4 | O=C(c1ccc2c(c1)N(Cc1ccccc1)C(=O)c1ccccc1S2(=O)=O)N1CCCCCC1 | inactive
5 | COc1ccc(N(CC(=O)N2CCN(c3cccc(C)c3C)CC2)S(=O)(=O)c2c(C)noc2C)cc1 | inactive
6 | CCN(c1ccccc1)S(=O)(=O)c1cc(C(=O)Nc2ccc(Br)cc2)ccc1F | inactive
7 | CC1CCN(C(=O)CSc2nnc(NC(=O)Nc3ccccc3)s2)CC1 | inactive
8 | O=S(=O)(NCc1ccc(F)cc1)c1ccc(N2CCCCS2(=O)=O)cc1 | inactive
9 | O=C(Cn1c(=O)oc2cc(S(=O)(=O)N3CCCCC3)ccc21)NCc1ccc(Cl)cc1 | inactive
10 | O=C(c1cccs1)N(Cc1cccnc1)c1nc2c(F)cc(F)cc2s1 | inactive
11 | COc1cc(Br)c(C2CC(=O)Nc3cc4c(cc32)OCCO4)cc1OC (stereo not drawn) | inactive
12 | O=c1[nH]c2ccc(NCc3ccc(-c4ccccc4)o3)cc2[nH]1 | inactive
13 | Cc1ccc(SCc2nc(-c3ccc(C(=O)NCc4ccccc4Cl)cc3)oc2C)cc1 | inactive
14 | Fc1cc(Br)ccc1Nc1c2c(nc3nc(-c4cccs4)nn13)CCCC2 | inactive
15 | COc1ccccc1CCNC(=O)c1ccc(-c2nc(CSc3ccc(C)cc3)c(C)o2)cc1 | inactive
16 | O=C(NCCc1nc2ccccc2n1CCCOc1ccc(Cl)cc1)C1CCCCC1 | inactive
17 | Cc1cccc(CSc2cn(CC(=O)N3CCOCC3)c3ccccc23)c1 | 3.01 µM (active)
18 | COc1cc(NC(=O)NC(C)c2c(-n3cccc3)sc3c2CCCC3)cc(OC)c1OC (stereo not drawn) | inactive
19 | O=C(C1CCC(CNS(=O)(=O)c2cccs2)CC1)N1CCN(c2ccc(Cl)cc2)CC1 (stereo not drawn) | inactive

Row | Structure (SMILES) | Potency
20 | CC(C)c1ccc(NC(=O)c2ccc(F)c(S(=O)(=O)N3CCc4ccccc4C3)c2)cc1 | inactive
21 | CCOc1ccc(S(=O)(=O)NCCc2csc(-c3ccc(Cl)cc3)n2)cc1 | inactive
22 | CCCOC(=O)c1cccc(NC(=O)c2c(-c3ccccc3Cl)noc2C)c1 | inactive
23 | COc1ccc(OC2CCN(S(=O)(=O)c3ccc(OC)cc3)CC2)cc1 | inactive
24 | Cc1ccc(-c2nc3sc(CCNS(=O)(=O)c4cc(F)ccc4F)c(C)n3n2)cc1 | inactive
25 | COc1ccc(NC(=O)c2cc(S(=O)(=O)NCCC3=CCCCC3)ccc2F)cc1 | inactive
26 | CC(C)c1ccc(Cc2cnc(NC(=O)c3ccc4c(c3)CC(c3ccccc3)OC4=O)s2)cc1 (stereo not drawn) | inactive
27 | Cc1cccc(CN2C(=O)N(c3ccc(C(C)C)cc3)S(=O)(=O)c3ccccc32)c1 | inactive
28 | Cc1ccc(C)c(NC(=O)C(=O)NCC(c2cccnc2)N2CCN(c3ccc(F)cc3)CC2)c1 (stereo not drawn) | inactive
29 | CC(C)(C)OC(=O)N1CCC(c2c(C(=O)N3CCC(c4ccccc4)C3)cnn2-c2ccc(Cl)cc2)CC1 (stereo not drawn) | inactive
30 | CC(CNC(=O)c1ccc(CSc2nc3ccncc3n2Cc2ccc(F)cc2)cc1)c1ccccc1 (stereo not drawn) | inactive
31 | Cc1ccc(C2=CC(c3ccc(Cl)cc3)n3nc(-c4ccc(C)cc4)nc3N2)cc1 (stereo not drawn) | inactive
32 | Cc1ccccc1Cn1c(=O)n(Cc2ccco2)c(=O)c2oc3ccccc3c21 | inactive
33 | Cc1ccc(S(=O)(=O)NCCc2csc(-c3ccc(Cl)cc3)n2)cc1 | inactive
34 | COc1ccc(-c2noc(C(C)NC(=O)c3ccco3)n2)cc1 (stereo not drawn) | inactive
35 | CCOC(=O)Cc1ccc(NC(=O)N(Cc2ccc(CC)cc2)Cc2cn[nH]c2-c2ccc(OC)cc2)cc1 | inactive
36 | COc1ccccc1CNC(=O)c1ccc(N2CCCC2)c(NC(=O)NCc2ccc(C)cc2)c1 | inactive
37 | Cc1cc(C)cc(N2C(=O)CSC23C(=O)N(Cc2c(F)cccc2Cl)c2ccccc23)c1 (stereo not drawn) | inactive
38 | O=C(CSc1nccn1Cc1ccco1)Nc1cc(C(F)(F)F)ccc1Cl | inactive
